Results taken from PubChem BioAssay AID1347056 (Sanford-Burnham Center for Chemical Genomics, 2019).
The campaign covered roughly 360,000 compounds. About 3,600 (1%) were called active. The sample holds actives, similar compounds and a random draw of the others, so the mix is not that of the screen. Values without a mark were called inactive.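 The calls were made as follows: active = compounds whose plate-normalised and pattern-corrected inhibition of the luciferase reporter signal at the single screening dose is 50% or more; inactive = the rest.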

test: inhibitors of TROY-driven NF-kB signaling, primary screen, Q293 LMP1-TROYcd cells, NF-kB luciferase, uHTS (AID 1347056); conditions: Q293 LMP1-TROYcd NF-kB luciferase reporter, 4 h; at 10 µM; active compounds read high

Row | SMILES | inhibition
1 | O=C(Nc1cccnc1)c1noc2c1CCCCC2 | 64.2% (active)
2 | CN1C(=O)c2ccc(NC(=O)C3CCCCC3)cc2C1=O | -41%
3 | N/C(=N\OC(=O)c1ccc([N+](=O)[O-])cc1)c1ccccn1 | -41.5%
4 | CC(C)CCN1C(=O)c2ccc(C(=O)Nc3cccc(S(N)(=O)=O)c3)cc2C1=O | 63.2% (active)
5 | O=C(COC(=O)C1CC2CCCC(C1)C2=O)NC(=O)c1ccccc1 (stereo not given) | 4.06%
6 | NC(=O)C1CCN(C(=O)COc2ccc3c4c(c(=O)oc3c2)CCC4)CC1 | -10.9%
7 | O=C(O)CCCC(=O)Nc1ccccc1-n1ccnc1 | 13%
8 | O=C(N/N=C/c1ccsc1)c1cc(O)cc(O)c1 | -3.65%
9 | COc1cccc2cc(C(N)=O)/c(=N\NC(=O)c3ccccc3)oc12 | 73.1% (active)
10 | COC(=O)C1=C(C)N=C2SC(C)C(=O)N2C1/C=C/c1ccccc1 (stereo not given) | 0.14%
11 | CCCCc1c(-c2ccc(Cl)cc2)ncn1CCc1ccccc1OC | 38.5%
12 | CCCNC(=O)C(=O)Nc1cc2c3c(c1)CCC(=O)N3CCC2 | -5.66%
13 | CSc1ncnc2c1ncn2CCCNCC1CCCCC1 | 10.9%
14 | CC(Nc1nc(C(F)(F)F)nc2ccccc12)c1cccs1 (stereo not given) | 60.8% (active)
15 | O=C1Cc2ccccc2Sc2ccc(Cl)cc21 | -41.4%
16 | CSc1ncccc1C(=O)Nc1ccc2c(c1)OCO2 | -13.6%
17 | CCN1CCN(C(=O)CCN2C(=O)c3ccccc3C2=O)CC1 | 13.8%
18 | Cc1ccc(-c2nc3ccc(Br)cn3c2Cc2ccccc2C(F)(F)F)cc1 | -33.5%
19 | O=C(NCc1ccccc1CN1CCCC1)C1CCN(S(=O)(=O)c2ccc(Cl)cc2)CC1 | 4.08%
20 | O=C1C=CC(=O)N1c1ccc(N2CCCCC2)cc1 | -3%
21 | COc1ccc(C(CNC(=O)c2ccc(OCc3cscn3)cc2)N2CCCC2)cc1 (stereo not given) | 0.55%
22 | Cc1ccc(S(=O)(=O)N2CCC3(CC2)OCCO3)c(C)c1 | 5.19%
23 | COc1cccc(C(=O)N2CCC(n3nccc3NC(=O)C3CCOC3)CC2)c1 (stereo not given) | -1.36%
24 | Cc1ccc2nc(-c3ccc(NC(=O)c4cccnc4)cc3)oc2c1 | 50.8% (active)

Row | SMILES | inhibition
25 | S=C(NCCCc1cnc[nH]1)NCCCN(Cc1ccc(Cl)c(Cl)c1)c1ccc(Br)cn1 | 8.84%
26 | O=[N+]([O-])/C(N=Nc1ccccc1)=N\Nc1ccccc1 | -1.58%
27 | COc1ccc(-n2ncc3c(SCC(=O)NNC(C)=O)ncnc32)cc1 | -14.8%
28 | Cc1ccc(OCCCC(=O)Nc2ccc(N3CCOCC3)cc2)cc1 | 6.99%
29 | CN(c1ccccc1)S(=O)(=O)c1ccc(Cl)c(C(=O)OCC(N)=O)c1 | -2.16%
30 | CN1CCN(c2ccc(NC(=O)c3ccc4c(c3)OCCO4)cc2Cl)CC1 | 22.3%
31 | COc1cccc(/C=C(/CC(=O)Nc2ccc(N3CCOCC3)cc2)c2nc3ccccc3s2)c1 | 54.8% (active)
32 | O=C(NCCCN1CCN(Cc2ccccc2)CC1)C1CCN(S(=O)(=O)N2CCCC2)CC1 | -13%
33 | CCCCn1c(N)c(N(CCC(C)C)C(=O)c2ccc(COc3ccccc3)o2)c(=O)[nH]c1=O | -19.5%
34 | COc1ccc(/C=N/Nc2ncnc3sc4c(c23)CCCC4)cc1O | 82.7% (active)
35 | CCOC(=O)[C@]12CCC=C1N(CCC1=CCCCC1)C(=O)[C@H](CC(=O)NCc1ccc(C)o1)C2 | -3.05%
36 | NC(=NC(=O)c1ccccc1)N1CCOCC1 | -4.29%
37 | CC(NCC(=O)Nc1cc(Cl)cc(Cl)c1)c1ccccc1 (stereo not given) | 17.5%
38 | COc1ccc(S(=O)(=O)N2CCC(C(=O)OCC(=O)c3ccccc3)CC2)cc1[N+](=O)[O-] | -4.41%
39 | CC(NC(=S)Nc1ccc(OC(F)F)cc1)c1ccc(F)cc1 (stereo not given) | -5.08%
40 | Cc1ccc(CNC(=O)C2(C(F)(F)F)C/C(=C\Cc3ccccc3)CCCO2)o1 (stereo not given) | 6.34%
41 | O=C(O)c1ccc2c(=O)n3c(nc2c1)/C(=C/c1ccc(Cl)c([N+](=O)[O-])c1)CC3 | -0.87%
42 | CCOC(=O)N1CCN(Cc2nc3ccc([N+](=O)[O-])cc3c(=O)n2-c2cccc(OC)c2)CC1 | 5.96%
43 | CCCCCn1nnnc1C1c2ccccc2C(=O)N1Cc1ccco1 (stereo not given) | -7.23%
44 | COc1ccc(-c2cc(C(F)(F)F)nc(S(C)(=O)=O)n2)cc1OC | 55% (active)
45 | Cc1ccc(N(C(=O)C(F)(F)F)C(C(=O)NC2CCCCC2)c2ccncc2)cc1C (stereo not given) | -2.62%
46 | CC(OC(=O)CNC(=O)c1ccc(Cl)c([N+](=O)[O-])c1)C(=O)NCc1ccco1 (stereo not given) | -1.1%
47 | Cc1cccc(-c2nc3ccc(C(=O)NCCN4CCN(C)CC4)cc3nc2-c2cccc(C)c2)c1 | -28%
48 | CCN(CC)C(=O)c1nc[nH]c1C(=O)N(C)Cc1ccccc1 | -9.82%

Row | SMILES | inhibition
49 | CCC1=[N+]([O-])C(C)(/C(C)=N\O)N(O)C1(C)C (stereo not given) | -4.1%
50 | Cc1ccccc1OCC(=O)Nc1nc(C)c(C(=O)N(C)C)s1 | -13.4%
51 | CC(=O)c1c(C)[nH]c(C(=O)COC(=O)c2cccc(S(=O)(=O)N(C)c3ccccc3)c2)c1C | 71% (active)
52 | Cc1ccc(C(=O)OC(C)CN2CCOCC2)cc1 (stereo not given) | -24.8%
53 | O=C(O)CC(SCC(=O)Nc1ccc(Br)cc1)C(=O)O (stereo not given) | 67.2% (active)
54 | CC(=O)Nc1nc2c(s1)C(=O)NCC(C)(C)C2 | 16.5%
55 | COc1ccccc1C(=O)NC(=S)Nc1ccccc1N1CCCCC1 | 50.5% (active)
56 | COCCN1C(=O)c2oc3c(C)cc(C)cc3c(=O)c2C1c1cccc(O)c1 (stereo not given) | 1.51%
57 | C/C(CC(=O)N1CCN(C=O)CC1)=N\NC(=O)c1ccc(Br)cc1 | -8.44%
58 | O=C(CN1C(=O)c2ccccc2S1(=O)=O)N1CCc2ccccc21 | 89.1% (active)
59 | Cc1ccccc1CSc1nnc(-c2ccccc2)c(=O)[nH]1 | -16.6%
60 | COc1ccc(NC(=O)CSCc2ccc([N+](=O)[O-])cc2)cc1OC | -16.9%
61 | O=C(NNc1ccccc1Cl)C(O)(c1cccc(C(F)(F)F)c1)c1cccc(C(F)(F)F)c1 | 54.1% (active)
62 | COc1ccccc1C(=O)NC(=S)NC12CC3CC(CC(C3)C1)C2 | 14.8%
63 | CC(=O)c1c(C)[nH]c(C(=O)COC(=O)CCOc2ccc(C)cc2)c1C | 17.8%
64 | CCCC(C(=O)NC1CCCC1)N(C(=O)Cn1nnc(-c2ccc(C)o2)n1)c1cccc(O)c1 (stereo not given) | -5.35%
65 | COc1ccc(N(CC(=O)NC(C)(C)C)C(=O)c2ccco2)cc1 | -5.86%
66 | CSc1nc(N(C)NC(=O)c2cccc(C)c2)c2ccccc2n1 | 25.9%
67 | C(=N\Nc1ccc2ccccc2n1)/c1ccc2c(c1)OCO2 | 69.8% (active)
68 | CCC(=NC1CC(C)(C)NC(C)(C)C1)C1=C(O)CC(C)(C)CC1=O | -0.72%
69 | COC(=O)Cn1c(=NC(=O)c2cc(OC)c(OC)c(OC)c2)sc2cc(OC)ccc21 | 3.88%
70 | CC1CCN(C(=O)c2ccc3c(=O)n4c(nc3c2)CCCCC4)CC1 | 5.45%
71 | Cc1ccc2c(C)c(C(=O)N3CCN(c4ccncc4)CC3)oc2c1C | 5.65%
72 | COc1ccc2c(c1)c(=Cc1ccc(N(C)C)cc1)c1cc(-c3ccccc3)[n+](C)n12 | 69.4% (active)

Row | SMILES | inhibition
73 | CC1(Cc2ccccc2C#N)C(=O)Nc2ccc(-c3ccc4[nH]ccc4c3)cc21 (stereo not given) | 24.8%
74 | Cc1ccccc1NC(=O)C(C)c1ccc(-c2ccccc2)c(F)c1 (stereo not given) | -1.18%
75 | COC(=O)c1cc(=O)n(-c2c(Cl)cc(C(F)(F)F)cc2Cl)[nH]1 | 6.27%
76 | CCCCN1C(=S)NC[C@@H]1C(C)CC (stereo not given in full) | -3.76%
77 | COc1ccc(Br)cc1CN1CCN(C(=O)c2cccc(OC)c2OC)CC1 | -1.16%
78 | COc1ccc(C)cc1S(=O)(=O)NCCc1ccccc1 | 10.5%
79 | COc1cc2c(cc1OC)CN(C(=O)c1cc(S(=O)(=O)N3CCCCC3)ccc1Cl)CC2 | -16.5%
80 | COc1cccc(C(=O)OCc2cc(=O)oc3c(C)c(C)ccc23)c1OC | 54.5% (active)
81 | CCOC(=O)c1cc(C)sc1NC(=O)C1CCC1 | 12.2%
82 | CC[C@@H]1Cc2cc(O)ccc2C2=C1c1ccc(O)cc1C[C@H]2CC | 59.9% (active)
83 | CS(=O)(=O)N(CC(=O)N1CCN(Cc2ccccc2)CC1)c1ccc2c(c1)OCCO2 | 19.4%
84 | CC(C)c1nc(CNC(=O)CC2C(=O)NCCN2Cc2cccc(F)c2F)cs1 (stereo not given) | 4.78%
85 | CCN1CCN(CCNC(=O)c2ccc(/C=C3/Sc4ccccc4N(Cc4cccc(C)c4)C3=O)cc2)CC1 | 50.6% (active)
86 | Cc1nc(Nc2ccc(S(=O)(=O)N3CCCC3)cc2)c2nnn(Cc3ccccc3)c2n1 | 22.5%
87 | CCn1c(CC(=O)Nc2ccccc2C)nnc1SCC(=O)NC1=NCCS1 | 11%
88 | COC(=O)Cc1[nH]n(-c2nc3ccccc3s2)c(=O)c1C(C)=Nc1ccc(OC)cc1 | 54.6% (active)
89 | CC(=O)Nc1ccc(NC(=O)CSC2=NS(=O)(=O)c3ccccc3N2)cc1 | -4.58%
90 | CCOC(=O)Cc1c(C)nc2c(C#N)c(C)nn2c1C | 10.1%
91 | Cc1cccc(OC(C)C(=O)N2CCc3ccccc3C2)c1 (stereo not given) | -6.07%
92 | O=S(=O)(c1ccc(Br)cc1)N1CCC(c2nc3ccccc3[nH]2)CC1 | 2%
93 | OC1CCCN(c2ncnc3c2nnn3Cc2c(F)cccc2Cl)C1 (stereo not given) | -10.3%
94 | Cc1cccc(NC(=O)Cn2cc(C(=O)c3ccco3)c3ccccc32)c1 | 8.41%
95 | CC(C)(C)c1ccc(S(=O)(=O)N2CCN(C(=O)c3ccc4c(c3)C(=O)N(Cc3ccncc3)C4=O)CC2)cc1 | 1.2%
